In the library only some 5.2% were active in any assay of this set; here they are far more common.
NR3A LBD binder = modulates the human NR3A ligand-binding domain; NR3A LBD differential scanning fluorimetry, Tm shift; 0% = protein alone, 100% = glycine-bound protein; Tm shift relative to glycine control, % at 25 µM; 340,000 compounds, 2.5% hits; AID 1259313;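 active = melting temperature shift of at least 10% of the positive control shift, at one fixed dose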
NadD block = blocks S. aureus nicotinate mononucleotide adenylyltransferase; purified NadD enzyme, colorimetric absorbance read-out; inhibition, % at 20 µM; 360,000 compounds, 0.78% hits; AID 602399; in the data active = inhibition above about 26%
esBAF inh = SWI/SNF esBAF complex inhibition; 350,000 compounds, 2% hits; AID 602393; reporter increase, % at 12.5 µM; mouse ES cells, Bmi1-luciferase knock-in reporter, 24 h; 100% = twice the neutral-well signal; in the data active = activation above about 40%;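 also: a rise in the Bmi1 reporter signal indicates esBAF inhibition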
SMARCA2 act = increases SMARCA2 function in MMTV reporter cells; MG213 cells, MMTV-luciferase reporter, dexamethasone, overnight; activation, % at 9.1 µM; 370,000 compounds, 1% hits; AID 652017; in the data active = activation above about 7.8%
SKN-1 inh = C. elegans SKN-1 inhibition | 360,000 compounds, 0.49% hits | C. elegans VP596 Pgst-4::GFP/RFP ratio, acrylamide-induced, 24 h | inhibition, % at 21.8 µM;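 active = interference check ratio from 0.5 to 1.5 plus GFP to RFP signal ratio inhibition reaching or exceeding a fixed threshold, cut at about 30% in these data, passing the limit was not always enough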
Vif imaging = HIV Vif inhibition. HEK293T cells, Vif self-association by quenched fluorescence, imaging, 24 h. inhibition, % at 7.49 µM. 340,000 compounds, 0.35% hits. AID 602346; in the data active = inhibition above about 50%, passing the limit was not always enough
Numbers stand for hits.

C#CCOCCOCCOCCNc1nc(N2CCN(C(=O)CCCCCCCCCCNC(=O)[C@H](CCCCN)n3cc(C[C@@H](C)CC)nn3)CC2)nc(N2CCN(C(=O)CCCCCCCCCCNC(=O)[C@H](CCCCN)n3cc(C[C@@H](C)CC)nn3)CC2)n1 was read as NR3A LBD binder 18.5, NadD block 47.9, esBAF inh inactive, SKN-1 inh inactive and Vif imaging inactive.
`C[C@H]1CN([C@@H](C)CO)C(=O)Cc2cc(NS(=O)(=O)c3ccc(F)cc3)ccc2O[C@@H]1CN(C)C` gave esBAF inh inactive.
O=C(O)c1ccccc1OC(C(=O)Nc1cc(Cl)cc(Cl)c1)c1ccccc1 (stereo unspecified) was read as NR3A LBD binder 23, NadD block inactive, esBAF inh inactive, SMARCA2 act inactive, SKN-1 inh inactive and Vif imaging inactive.
Screening Cc1ccc(N=C/C(C(=O)C(F)(F)F)=C(\O)c2ccco2)cc1Cl returned NR3A LBD binder inactive, NadD block inactive, SMARCA2 act inactive, SKN-1 inh 57 and Vif imaging inactive.
Screening CCOC(=O)c1c[nH]n(-c2ccccc2)c1=O returned NR3A LBD binder inactive, NadD block inactive, esBAF inh inactive, SMARCA2 act inactive, SKN-1 inh inactive and Vif imaging inactive.
`O=C(NNC(=O)c1cc(-c2ccccc2)nc2ccccc12)Nc1cccc(Cl)c1` gave NR3A LBD binder 26, NadD block inactive, esBAF inh inactive, SMARCA2 act inactive, SKN-1 inh inactive and Vif imaging inactive.
`COc1ccccc1N1CCN(C(=O)/C=C/c2c(Cl)nc3ccccn23)CC1` gave NR3A LBD binder inactive, NadD block inactive, SMARCA2 act inactive, SKN-1 inh inactive and Vif imaging inactive.
Screening Cc1ccc(N2CCN(/N=C/c3ccncc3)CC2)cc1 returned NR3A LBD binder inactive, NadD block inactive, esBAF inh inactive, SMARCA2 act inactive, SKN-1 inh inactive and Vif imaging inactive.
CC(C)(C)NC(=O)CN(C(=O)CCC(=O)Nc1nccs1)c1cccc(C(F)(F)F)c1 was read as NR3A LBD binder inactive, NadD block inactive, esBAF inh inactive, SMARCA2 act inactive, SKN-1 inh 35.3 and Vif imaging inactive.
Cc1onc(-c2ccccc2Cl)c1C(O)c1ccc(F)cc1 (stereo unspecified) was read as NR3A LBD binder inactive, NadD block inactive, esBAF inh inactive, SMARCA2 act inactive, SKN-1 inh inactive and Vif imaging inactive.
For COc1cccc(/C=N/NC(=O)c2cc3cc([N+](=O)[O-])ccc3s2)c1O the results were NR3A LBD binder 12, NadD block 43, SMARCA2 act inactive, SKN-1 inh inactive and Vif imaging inactive.
`COc1ccc(NC(=O)N(C)C[C@@H]2Oc3ccc(NS(=O)(=O)c4ccc(Cl)cc4)cc3C(=O)N([C@@H](C)CO)C[C@H]2C)cc1` gave esBAF inh inactive.
`c1ccc(SCc2cc(-c3ccccc3)no2)cc1` gave NR3A LBD binder inactive, NadD block inactive, SMARCA2 act inactive, SKN-1 inh 55 and Vif imaging inactive.
`C[C@@H]1CCCCO[C@H](CN(C)S(C)(=O)=O)[C@H](C)CN([C@@H](C)CO)C(=O)c2cc(N(C)C)ccc2O1` gave esBAF inh inactive.
Cc1noc(C)c1NC(=O)Nc1ccc2c(c1)CC(=O)N([C@@H](C)CO)C[C@H](C)[C@@H](CN(C)Cc1ccc(Oc3ccccc3)cc1)O2 was read as esBAF inh inactive.
For O=C(C[C@H]1CC[C@@H]2[C@H](COC[C@H](O)CN2C(=O)c2ccccn2)O1)NC1CCC1 the results were esBAF inh inactive.
COc1ccc(S(=O)(=O)N[C@@H]2CC[C@H](CCn3cc(-c4ccccc4F)nn3)O[C@H]2CO)cc1 was read as esBAF inh inactive.
Screening O=C(/C=C/c1cccc(Cl)c1)Nn1c(-c2cccs2)nc2ccccc2c1=O returned NR3A LBD binder 17.3, NadD block inactive, esBAF inh inactive, SMARCA2 act inactive, SKN-1 inh inactive and Vif imaging inactive.
`O=c1[nH]c2cc3c(cc2cc1CN(Cc1cccnc1)Cc1nnnn1Cc1ccco1)OCCO3` gave NR3A LBD binder inactive, NadD block inactive, esBAF inh inactive, SMARCA2 act inactive and SKN-1 inh inactive.

Assay outcomes: PubChem, several laboratories
